We go through eight compounds from PubChem BioAssay (Tox21).

Molecules are shown by their SMILES. A number with no mark means an inactive call. Inconclusive results are not listed. Calls of active or inactive are those of the source. Unless noted, calls follow the shape of the dose curve; as a rule, active = well fitted curve in the direction sought with a large enough effect in the repeat runs; inconclusive = weak or mixed curves; inactive = no such curve, though single readings can be large; an effect the other way counts as inactive or inconclusive.

Assay [1] in a line: qHTS assay to test for compound auto fluorescence at 535 nm (green) in HEK293 cells (AID 720680).
Assay [2] in a line: qHTS assay to test for compound auto fluorescence at 460 nm (blue) in HEK293 cell free culture (AID 720681). Summed up: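 Blue fluorescence (Ex 405/Em 460 nm, triamterene-equivalent) was read immediately after pin transfer of compound or DMSO into medium (DMEM, 10% FBS) without cells.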
A general note: Quantitative high-throughput screening tests each substance at several concentrations.

Assay [3] can be described thus: qHTS assay to test for compound auto fluorescence at 535 nm (green) in HEK293 cell free culture (AID 720682). The gist of the method:
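Steps: dispense DMEM/10% FBS into empty wells; pin in compound or DMSO; measure fluorescence at 485/535 nm. Values are fluorescein equivalents.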

Assay [4] is described as follows: qHTS assay to test for compound auto fluorescence at 590 nm (red) in HEK293 cell free culture (AID 720683). The gist of the method: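 Red-channel autofluorescence of compounds in culture medium (DMEM, 10% FBS), no cells, measured at 540/590 nm. Rose Bengal sodium is the reference fluorophore for equivalence.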
Assay [5] can be described thus: qHTS assay to test for compound auto fluorescence at 590 nm (red) in HepG2 cell free culture (AID 720684). Summed up:
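Cell-free; medium MEM + 10% FBS; compound or DMSO added by pintool; read Ex 540/Em 590 nm; Rose Bengal sodium as red reference fluorophore.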

Assay [6] can be described thus: qHTS assay to test for compound auto fluorescence at 460 nm (blue) in HepG2 cell free culture (AID 720685). The gist of the method:
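Cell-free plates of MEM plus 10% FBS received 23 nL compound or DMSO vehicle; blue-channel (405/460 nm) intensity scored against triamterene as reference fluorophore.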

Assay [7] is described as follows: qHTS assay to test for compound auto fluorescence at 535 nm (green) in HepG2 cell free culture (AID 720686).
A short description of assay [8]: qHTS assay to test for compound auto fluorescence at 460 nm (blue) in HepG2 cells (AID 720687). Summed up: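 Blue-channel autofluorescence (Ex/Em 405/460 nm, triamterene-equivalent) was measured after 1 hr compound exposure at 37 C, 5% CO2. Cells were HepG2, plated overnight at 37 C in MEM plus 10% FBS.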
For assay [9], the target named is Glucocorticoid receptor (Homo sapiens) (UniProt P04150). Put plainly: qHTS assay to identify small molecule agonists of the glucocorticoid receptor (GR) signaling pathway (AID 720691; active = well fitted activation curve with a large enough effect in the signal ratio in the repeat runs, not every such curve was filed as active; the % refers to the signal ratio). The gist of the method: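 A HeLa cervical cancer line expressing GR and a glucocorticoid response element-driven beta-lactamase gene is treated with compounds for 18 h; LiveBLAzer B/G FRET substrate is then applied and fluorescence read.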

For assay [10] the target is unchanged. Put plainly: qHTS assay to identify small molecule antagonists of the glucocorticoid receptor (GR) signaling pathway (AID 720692; active = well fitted inhibition curve with a large enough effect in the signal ratio in the repeat runs, not every such curve was filed as active; the % refers to the signal ratio). The gist of the method:
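GRE-bla HeLa line, dex-stimulated (5 nM final). Compound exposure 18 h, 37 C. Beta-lactamase FRET read after 2 h RT substrate.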

A short description of assay [11]: qHTS assay to identify small molecule antagonists of the glucocorticoid receptor (GR) signaling pathway - cell viability counter screen (AID 720693). Also: nearly all actives have a fitted effect of over 55% in size.
Assay [12] can be described thus: qHTS assay for identifying genotoxic compounds that show differential cytotoxicity against isogenic chicken DT40 cell lines with known DNA damage response pathways - wild type cell line (AID 743012). Also: nearly all actives have a fitted effect of over 60% in size. The gist of the method:
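300 wt DT40 cells/well; cpd (DMSO) pintool-transferred after ~0.5 h at 37 C/5% CO2; 40 h incubation; CellTiter-Glo added, 30 min RT; luminescence read.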

A short description of assay [13]: qHTS assay for identifying genotoxic compounds that show differential cytotoxicity against isogenic chicken DT40 cell lines with known DNA damage response pathways - Rev3 mutant cell line (AID 743014). Also: nearly all actives have a fitted effect of over 55% in size. Also: potency is read from the fitted curve at half-maximal effect.
Assay [14] in a line: qHTS assay to identify small molecule antagonists of the androgen receptor (AR) signaling pathway - cell viability counter screen (AID 743033; also: nearly all actives have a fitted effect of over 45% in size).
A short description of assay [15]: qHTS assay to identify small molecule antagonists of the androgen receptor (AR) signaling pathway using the MDA cell line - cell viability counter screen (AID 743041; also: nearly all actives have a fitted effect of over 45% in size). Summed up:
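Viability read by CellTiter-Fluor fluorescence in the same wells as the antagonist screen, added after 15.5 h of a 16 h, 37C exposure. Human breast carcinoma MDA-kb2 AR-luc cells, compounds co-dosed with agonist R1881.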

A short description of assay [16]: qHTS assay for identifying genotoxic compounds that show differential cytotoxicity against isogenic chicken DT40 cell lines with known DNA damage response pathways - Rad54/Ku70 mutant cell line (AID 743015). Also: nearly all actives have a fitted effect of over 60% in size.
Assay [17] deals with Androgen receptor (Homo sapiens) (UniProt P10275). Put plainly: qHTS assay to identify small molecule antagonists of the androgen receptor (AR) signaling pathway (AID 743035; active = well fitted inhibition curve with a large enough effect in the signal ratio in the repeat runs, not every such curve was filed as active; the % refers to the signal ratio). The gist of the method:
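In this cell-based reporter screen, compounds were tested in concentration series against R1881-activated HEK293 cells expressing beta-lactamase under UAS control; after 16 h at 37C, FRET substrate was added and fluorescence read 2 h later.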

Assay [18] has the same target. Put plainly: qHTS assay to identify small molecule agonists of the androgen receptor (AR) signaling pathway (AID 743036; active = well fitted activation curve with a large enough effect in the signal ratio in the repeat runs, with a control signal flat, not every such curve was filed as active; the % refers to the signal ratio). The gist of the method:
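Reporter line: GeneBLAzer AR-UAS-bla-GripTite (HEK293). Steps: plate cells, 4 h rest, add compounds, 16 h at 37C, add LiveBLAzer B/G substrate, 2 h at RT, read fluorescence.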

Assay [19] has the same target. Put plainly: qHTS assay to identify small molecule agonists of the androgen receptor (AR) signaling pathway using the MDA cell line (AID 743040; also: nearly all actives have a fitted effect of over 20% in size). The gist of the method:
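Luciferase agonist assay: 16 h compound exposure at 37C without CO2 in MDA-kb2 AR-luc cells, whose MMTV promoter responds to both AR and GR. Luminescence measured after 30 min room-temperature incubation with ONE-Glo.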

Assay [20] shares this target. Put plainly: qHTS assay to identify small molecule antagonists of the androgen receptor (AR) signaling pathway using the MDA cell line (AID 743042; also: nearly all actives have a fitted effect of over 55% in size). Summed up: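 Antagonist mode: compounds plus R1881 agonist added to MDA-kb2 AR-luc cells, incubated 16 h at 37C. Luciferase reporter luminescence quantified, with multiplexed CellTiter-Fluor readout for cell viability.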
% is scaled to controls: 0 for no effect and ±100 for the full control effect.

Androgen receptor (Homo sapiens), sequence (P10275 whole entry, looked up): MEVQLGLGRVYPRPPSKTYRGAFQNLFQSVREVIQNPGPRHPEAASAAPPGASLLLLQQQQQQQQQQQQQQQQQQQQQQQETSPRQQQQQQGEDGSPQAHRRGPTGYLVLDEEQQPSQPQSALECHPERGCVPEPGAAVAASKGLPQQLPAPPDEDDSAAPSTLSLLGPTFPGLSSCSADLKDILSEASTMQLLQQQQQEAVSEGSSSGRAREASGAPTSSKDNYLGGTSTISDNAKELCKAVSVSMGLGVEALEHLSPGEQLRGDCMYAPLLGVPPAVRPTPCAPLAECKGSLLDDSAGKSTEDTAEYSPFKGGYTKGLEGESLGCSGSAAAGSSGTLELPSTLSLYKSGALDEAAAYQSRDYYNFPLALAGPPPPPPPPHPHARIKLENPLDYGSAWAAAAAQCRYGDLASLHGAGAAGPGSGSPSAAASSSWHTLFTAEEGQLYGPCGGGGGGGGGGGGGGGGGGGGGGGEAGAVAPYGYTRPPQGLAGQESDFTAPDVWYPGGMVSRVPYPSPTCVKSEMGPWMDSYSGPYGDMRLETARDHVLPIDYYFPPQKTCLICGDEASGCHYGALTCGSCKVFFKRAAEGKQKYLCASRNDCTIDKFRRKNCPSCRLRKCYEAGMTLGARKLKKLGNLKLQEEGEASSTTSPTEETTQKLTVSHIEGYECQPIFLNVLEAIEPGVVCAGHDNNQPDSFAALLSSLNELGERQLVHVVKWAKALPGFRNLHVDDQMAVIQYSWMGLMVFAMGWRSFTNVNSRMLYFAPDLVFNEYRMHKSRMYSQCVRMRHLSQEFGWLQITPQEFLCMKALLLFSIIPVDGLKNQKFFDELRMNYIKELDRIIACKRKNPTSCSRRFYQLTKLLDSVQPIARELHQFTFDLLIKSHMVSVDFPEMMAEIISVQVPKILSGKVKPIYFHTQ
Glucocorticoid receptor (Homo sapiens), sequence (P04150 whole entry, looked up): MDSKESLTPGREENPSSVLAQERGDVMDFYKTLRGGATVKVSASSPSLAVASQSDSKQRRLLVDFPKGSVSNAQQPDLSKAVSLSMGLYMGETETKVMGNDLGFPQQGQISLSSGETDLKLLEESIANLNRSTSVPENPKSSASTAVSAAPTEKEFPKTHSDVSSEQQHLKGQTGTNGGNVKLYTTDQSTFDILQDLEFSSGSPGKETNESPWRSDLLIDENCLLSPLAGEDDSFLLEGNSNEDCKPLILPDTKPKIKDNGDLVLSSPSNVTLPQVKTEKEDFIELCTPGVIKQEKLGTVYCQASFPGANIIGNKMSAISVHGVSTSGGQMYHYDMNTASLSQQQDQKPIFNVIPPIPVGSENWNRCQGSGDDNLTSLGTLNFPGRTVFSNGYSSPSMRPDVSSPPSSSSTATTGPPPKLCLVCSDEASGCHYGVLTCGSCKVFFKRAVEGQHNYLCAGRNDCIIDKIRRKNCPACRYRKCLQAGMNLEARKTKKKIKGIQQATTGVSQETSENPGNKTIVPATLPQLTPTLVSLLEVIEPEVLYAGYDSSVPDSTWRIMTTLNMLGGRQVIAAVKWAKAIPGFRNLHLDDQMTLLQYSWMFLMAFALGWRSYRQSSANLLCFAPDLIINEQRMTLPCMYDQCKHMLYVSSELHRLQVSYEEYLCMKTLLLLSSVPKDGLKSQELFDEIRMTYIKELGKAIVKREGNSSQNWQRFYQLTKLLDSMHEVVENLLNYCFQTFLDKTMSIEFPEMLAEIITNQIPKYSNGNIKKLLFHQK

`CC(C)(O)c1ccccc1`: the compound was called inactive in assay [1], in [3], in [4], in assay [5], in assay [7] and in [11]. In addition, the call in assay [14] was inactive. Further, the Potency entry in assay [2], in assay [6], in assay [8], in assay [9], in assay [10] and in [12] was “inactive” in each case. Moreover, the Potency result in assay [13] and in assay [15] was “inactive” each time.

Take `CC(CCO)CCCC(C)(C)O` (stereo not drawn): the call in assay [1], in assay [3], in assay [4], in assay [5], in assay [7] and in assay [11] was inactive. Moreover, the Potency result in [2], in assay [6], in assay [8], in [9], in assay [10] and in [15] was “inactive” in each case. Further, the Potency in assay [13] was 48.6 µM (active).

As for `CCc1cc(S(=O)(=O)O)c2cc(C(C)C)cccc1-2`, the result in assay [1], in [3], in assay [4], in [5], in assay [7] and in assay [14] was inactive. Further, the Potency entry in [2], in assay [6], in assay [8], in assay [9], in assay [10] and in [12] was “inactive” in each case. For the same compound, the Potency entry in [13] and in assay [15] was “inactive” each time.

With `CN1[C@@H]2CC[C@H]1CC(NC(=O)n1c(=O)[nH]c3ccccc31)C2` (stereo partly drawn), the call in [1], in assay [3], in assay [4], in assay [5], in assay [7] and in assay [14] was inactive. Also, the call in assay [18] and in [20] was inactive. Also, the Potency result in assay [2], in assay [6], in [8], in assay [9], in assay [10] and in [12] was “inactive” each time. The Potency result in assay [13], in assay [16], in [17], in assay [19] and in [15] was “inactive” in each case.

For the compound `O=C1C(CCS(=O)c2ccccc2)C(=O)N(c2ccccc2)N1c1ccccc1` (stereo not drawn), the fluorescence, % of fluorescein in assay [1] was -0.11% [at 18.6 µM]. The fluorescence, % of fluorescent control in [2] is 0.0823% [at 18.6 µM]; in [4], 0.107% [at 18.6 µM]; in assay [6], -0.0192% [at 18.6 µM]; in assay [8], -0.182% [at 18.6 µM]. The activity change in assay [3] is 0.112% [at 18.6 µM]. Further, in assay [5], the fluorescence, % of Rose Bengal is -0.0469% [at 18.6 µM]. The fluorescence, % of fluorescein control in assay [7] was -0.0165% [at 18.6 µM]. Further, the Potency result in [9], in assay [10], in [12] and in [15] was “inactive” in each case. In addition, the call in assay [11] and in [14] was inactive.

`FC(F)(F)C(F)(F)C(F)(F)C(F)(F)C(F)(F)C(F)(F)C(F)(F)C(F)(F)C(F)(F)C(F)(F)F`: in assay [1], the fluorescence, % of fluorescein is 0.0789% [at 9.17 µM]. Besides, the fluorescence, % of fluorescent control is -0.0458% [at 9.17 µM] in [2], -0.0476% [at 9.17 µM] in assay [4], -0.151% [at 9.17 µM] in assay [6] and 0.105% [at 9.17 µM] in assay [8]. Moreover, the activity change in [3] was 0.0023% [at 9.17 µM]. In addition, the fluorescence, % of Rose Bengal in assay [5] is -0.199% [at 9.17 µM]. For the same compound, the fluorescence, % of fluorescein control in assay [7] was 0.0369% [at 9.17 µM]. Besides, in assay [9], the activation is -0.303% [at 6.9 µM]. Further, the activity change, negative = inhibition in assay [10] is -11.7% [at 7.04 µM]. For the same compound, the viability change, negative = cytotoxic in [11] was -1.03% [at 7.04 µM]; in assay [15], 6.81% [at 8.47 µM]. Also, the activity, negative = cytotoxicity in assay [13] was -1.46% [at 8.53 µM]. In addition, the figures for the activity change, negative = cytotoxicity in [16] and in assay [14] were 4.69% [at 8.55 µM] and 0.133% [at 7.04 µM], respectively.

As to `CC1=CC(C)C(C=O)C(C)C1` (stereo not drawn), the outcome in assay [1], in [3], in assay [4], in [5], in assay [7] and in assay [11] was inactive. Also, in [14], the compound was called inactive. The Potency result in assay [2], in assay [6], in assay [8], in assay [9], in [10] and in assay [12] was “inactive” throughout. Also, the Potency result in assay [15] was “inactive”.

`CCCOc1ccccc1-c1nc2n[nH]nc2c(=O)[nH]1`: the outcome in assay [1], in assay [3], in assay [4], in assay [5], in assay [7] and in assay [11] was inactive. Further, the outcome in [14] was inactive. Also, the Potency entry in [2], in [6], in assay [8], in assay [9], in [10] and in assay [12] was “inactive” throughout. In assay [15], the Potency result is “inactive”.
